Data: article PMC7862700, “An all-to-all approach to the identification of sequence-specific readers for epigenetic DNA modifications on cytosine”

How the values were obtained:
Assay in all cases: DAPPL (digital affinity profiling via proximity ligation, sequencing); 10 mM Tris-HCl pH 7.5, 50 mM NaCl, 1 mM DTT, 4% glycerol, room temperature, 30 min; GST-TFs on glutathione beads, 16-mer random dsDNA library, 0.1% formaldehyde crosslink after washing; high values mean tight binding
Details in all cases: protein: recombinant; tags: N-terminal GST; dsDNA, one strand shown
ERF = molecular target: T1, ERF (Homo sapiens, UniProt P50548 1-548)
T1 sequence: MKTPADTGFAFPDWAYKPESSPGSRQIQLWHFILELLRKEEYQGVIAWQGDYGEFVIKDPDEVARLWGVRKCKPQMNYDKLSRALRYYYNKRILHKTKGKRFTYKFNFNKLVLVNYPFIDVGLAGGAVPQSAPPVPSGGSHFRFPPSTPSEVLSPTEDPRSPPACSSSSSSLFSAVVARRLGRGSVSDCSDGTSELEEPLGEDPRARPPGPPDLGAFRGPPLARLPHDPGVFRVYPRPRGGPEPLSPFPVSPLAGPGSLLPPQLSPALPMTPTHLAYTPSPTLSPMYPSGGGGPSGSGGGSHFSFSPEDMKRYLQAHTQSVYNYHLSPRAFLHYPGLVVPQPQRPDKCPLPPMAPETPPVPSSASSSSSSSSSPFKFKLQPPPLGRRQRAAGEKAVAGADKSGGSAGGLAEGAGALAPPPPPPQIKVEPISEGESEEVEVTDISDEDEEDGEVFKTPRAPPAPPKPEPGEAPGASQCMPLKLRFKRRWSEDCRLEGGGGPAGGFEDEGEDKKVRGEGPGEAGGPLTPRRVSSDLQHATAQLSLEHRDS
Summary of the method: (§1)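 Binding signal is given per hexamer as its read frequency for a factor divided by its frequency in the tag-only sample. GST-fused human transcription factors were expressed in yeast, captured on glutathione beads, barcoded with DNA and pooled with that sample, then incubated with 200 nmole of a 16-mer random double-stranded DNA library in Tris/NaCl/DTT/glycerol buffer for 30 min at room temperature. The pools were then washed, crosslinked, proximity-ligated, amplified by PCR and sequenced on an Illumina NextSeq500.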

ETV3L = molecular target: T2, ETV3L (Homo sapiens, UniProt Q6ZN32 1-361)
T2 sequence: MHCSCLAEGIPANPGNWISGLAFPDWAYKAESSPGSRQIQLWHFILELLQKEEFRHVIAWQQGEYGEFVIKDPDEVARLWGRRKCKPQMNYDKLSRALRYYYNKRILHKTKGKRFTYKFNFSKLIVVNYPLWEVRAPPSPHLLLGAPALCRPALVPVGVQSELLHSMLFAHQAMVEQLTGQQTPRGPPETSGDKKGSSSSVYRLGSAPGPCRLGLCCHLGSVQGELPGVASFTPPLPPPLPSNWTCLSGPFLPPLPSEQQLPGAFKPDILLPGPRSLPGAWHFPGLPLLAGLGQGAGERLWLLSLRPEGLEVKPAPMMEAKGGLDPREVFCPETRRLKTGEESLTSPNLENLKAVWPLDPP
Summary of the method: as §1

ETS2 = molecular target: T3, ETS2 (Homo sapiens, UniProt P15036 1-469)
T3 sequence: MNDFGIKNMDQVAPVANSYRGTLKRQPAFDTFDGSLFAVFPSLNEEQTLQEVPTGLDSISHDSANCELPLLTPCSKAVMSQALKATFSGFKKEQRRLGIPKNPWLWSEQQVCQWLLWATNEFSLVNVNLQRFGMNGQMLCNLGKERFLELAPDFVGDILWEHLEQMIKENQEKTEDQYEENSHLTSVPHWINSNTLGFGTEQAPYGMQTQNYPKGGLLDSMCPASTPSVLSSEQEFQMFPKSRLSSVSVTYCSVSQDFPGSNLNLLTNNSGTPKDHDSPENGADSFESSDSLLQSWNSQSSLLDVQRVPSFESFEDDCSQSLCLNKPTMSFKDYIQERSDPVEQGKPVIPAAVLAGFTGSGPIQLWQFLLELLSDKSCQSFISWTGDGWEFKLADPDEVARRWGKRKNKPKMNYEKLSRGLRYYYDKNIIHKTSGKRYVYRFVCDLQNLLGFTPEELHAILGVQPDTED
Summary of the method: as §1

SPDEF = molecular target: T4, SPDEF (Homo sapiens, UniProt O95238 1-335)
T4 sequence: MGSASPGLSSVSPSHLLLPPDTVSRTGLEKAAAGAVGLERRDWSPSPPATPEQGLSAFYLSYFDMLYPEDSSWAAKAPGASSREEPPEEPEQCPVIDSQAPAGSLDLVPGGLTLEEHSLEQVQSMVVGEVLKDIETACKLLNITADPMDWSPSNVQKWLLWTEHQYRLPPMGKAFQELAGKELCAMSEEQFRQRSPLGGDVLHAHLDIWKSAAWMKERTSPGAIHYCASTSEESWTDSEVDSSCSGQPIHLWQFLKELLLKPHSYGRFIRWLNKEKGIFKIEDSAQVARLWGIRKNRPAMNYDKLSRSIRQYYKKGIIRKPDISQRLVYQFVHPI
Summary of the method: as §1

ETV7 = molecular target: T5, ETV7 (Homo sapiens, UniProt Q9Y603 1-341)
T5 sequence: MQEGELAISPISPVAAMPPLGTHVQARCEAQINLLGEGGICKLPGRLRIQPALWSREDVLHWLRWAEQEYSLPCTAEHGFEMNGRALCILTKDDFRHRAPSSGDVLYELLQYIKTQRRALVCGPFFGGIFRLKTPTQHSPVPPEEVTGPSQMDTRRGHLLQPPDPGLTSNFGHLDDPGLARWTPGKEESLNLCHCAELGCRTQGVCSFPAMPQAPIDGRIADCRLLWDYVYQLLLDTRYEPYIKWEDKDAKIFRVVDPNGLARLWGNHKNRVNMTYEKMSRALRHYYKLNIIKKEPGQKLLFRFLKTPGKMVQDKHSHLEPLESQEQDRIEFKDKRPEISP
Summary of the method: as §1

ELF5 = molecular target: T6, ELF5 (Homo sapiens, UniProt Q9UKW6-2 1-255)
T6 sequence: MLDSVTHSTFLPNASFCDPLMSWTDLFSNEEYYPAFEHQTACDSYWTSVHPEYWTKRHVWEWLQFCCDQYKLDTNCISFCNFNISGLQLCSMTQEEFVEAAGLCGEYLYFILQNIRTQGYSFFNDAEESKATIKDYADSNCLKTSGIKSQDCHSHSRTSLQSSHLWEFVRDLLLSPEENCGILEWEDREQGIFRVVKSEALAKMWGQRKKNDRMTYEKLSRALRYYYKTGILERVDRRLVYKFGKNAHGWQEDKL
Summary of the method: as §1

ETV3 = molecular target: T7, ETV3 (Homo sapiens, UniProt P41162-2 1-143)
T7 sequence: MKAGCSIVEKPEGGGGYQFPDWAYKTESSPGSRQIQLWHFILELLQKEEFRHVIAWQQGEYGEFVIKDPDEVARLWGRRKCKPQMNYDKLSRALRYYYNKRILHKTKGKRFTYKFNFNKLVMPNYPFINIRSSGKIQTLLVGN
Summary of the method: as §1

ETV6 = ETV6 (Homo sapiens, UniProt P41212 1-452)
ETV6, sequence (P41212 whole entry): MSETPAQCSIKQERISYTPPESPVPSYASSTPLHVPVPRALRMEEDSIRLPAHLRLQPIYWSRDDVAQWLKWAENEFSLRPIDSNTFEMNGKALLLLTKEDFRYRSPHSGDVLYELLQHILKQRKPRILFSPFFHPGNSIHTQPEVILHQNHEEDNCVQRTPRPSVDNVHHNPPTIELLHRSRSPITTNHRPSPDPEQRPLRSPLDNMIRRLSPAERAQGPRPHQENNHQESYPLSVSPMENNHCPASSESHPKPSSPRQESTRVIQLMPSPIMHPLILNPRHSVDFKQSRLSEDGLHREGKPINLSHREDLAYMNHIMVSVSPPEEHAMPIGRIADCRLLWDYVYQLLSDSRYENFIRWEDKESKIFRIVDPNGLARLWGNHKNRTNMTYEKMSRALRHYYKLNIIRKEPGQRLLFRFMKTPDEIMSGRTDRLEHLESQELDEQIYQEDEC
Summary of the method: as §1

Sequence	binding signal (ERF)	binding signal (ETV3L)	binding signal (ETS2)	binding signal (SPDEF)	binding signal (ETV7)	binding signal (ELF5)	binding signal (ETV3)	binding signal (ETV6)
CTCTCA	1.5 fold enrichment (6-mer frequency, TF over GST control)	1.39 fold enrichment (6-mer frequency, TF over GST control)	1.42 fold enrichment (6-mer frequency, TF over GST control)	1.32 fold enrichment (6-mer frequency, TF over GST control)	1.11 fold enrichment (6-mer frequency, TF over GST control)	1.28 fold enrichment (6-mer frequency, TF over GST control)	1.43 fold enrichment (6-mer frequency, TF over GST control)	1.36 fold enrichment (6-mer frequency, TF over GST control)
CTCTGT	1.5 fold enrichment (6-mer frequency, TF over GST control)	1.33 fold enrichment (6-mer frequency, TF over GST control)	1.5 fold enrichment (6-mer frequency, TF over GST control)	1.45 fold enrichment (6-mer frequency, TF over GST control)	1.43 fold enrichment (6-mer frequency, TF over GST control)	1.37 fold enrichment (6-mer frequency, TF over GST control)	1.43 fold enrichment (6-mer frequency, TF over GST control)	1.44 fold enrichment (6-mer frequency, TF over GST control)
TCAACT	1.31 fold enrichment (6-mer frequency, TF over GST control)	1.32 fold enrichment (6-mer frequency, TF over GST control)	1.34 fold enrichment (6-mer frequency, TF over GST control)	1.27 fold enrichment (6-mer frequency, TF over GST control)	1.12 fold enrichment (6-mer frequency, TF over GST control)	1.24 fold enrichment (6-mer frequency, TF over GST control)	1.31 fold enrichment (6-mer frequency, TF over GST control)	1.33 fold enrichment (6-mer frequency, TF over GST control)
CTCGAG	1.29 fold enrichment (6-mer frequency, TF over GST control)	1.25 fold enrichment (6-mer frequency, TF over GST control)	1.17 fold enrichment (6-mer frequency, TF over GST control)	1.16 fold enrichment (6-mer frequency, TF over GST control)	1.36 fold enrichment (6-mer frequency, TF over GST control)	1.16 fold enrichment (6-mer frequency, TF over GST control)	1.16 fold enrichment (6-mer frequency, TF over GST control)	1.32 fold enrichment (6-mer frequency, TF over GST control)
CTTTAT	1.08 fold enrichment (6-mer frequency, TF over GST control)	1.22 fold enrichment (6-mer frequency, TF over GST control)	1.29 fold enrichment (6-mer frequency, TF over GST control)	1.14 fold enrichment (6-mer frequency, TF over GST control)	1.31 fold enrichment (6-mer frequency, TF over GST control)	1.13 fold enrichment (6-mer frequency, TF over GST control)	1.19 fold enrichment (6-mer frequency, TF over GST control)	1.23 fold enrichment (6-mer frequency, TF over GST control)
ATTTAC	1.27 fold enrichment (6-mer frequency, TF over GST control)	1.18 fold enrichment (6-mer frequency, TF over GST control)	1.28 fold enrichment (6-mer frequency, TF over GST control)	1.21 fold enrichment (6-mer frequency, TF over GST control)	1.28 fold enrichment (6-mer frequency, TF over GST control)	1.25 fold enrichment (6-mer frequency, TF over GST control)	1.29 fold enrichment (6-mer frequency, TF over GST control)	1.18 fold enrichment (6-mer frequency, TF over GST control)
ATTACC	1.18 fold enrichment (6-mer frequency, TF over GST control)	1.2 fold enrichment (6-mer frequency, TF over GST control)	1.27 fold enrichment (6-mer frequency, TF over GST control)	1.18 fold enrichment (6-mer frequency, TF over GST control)	1.28 fold enrichment (6-mer frequency, TF over GST control)	1.32 fold enrichment (6-mer frequency, TF over GST control)	1.31 fold enrichment (6-mer frequency, TF over GST control)	1.33 fold enrichment (6-mer frequency, TF over GST control)
ATATGC	1.15 fold enrichment (6-mer frequency, TF over GST control)	1.11 fold enrichment (6-mer frequency, TF over GST control)	1.19 fold enrichment (6-mer frequency, TF over GST control)	1.14 fold enrichment (6-mer frequency, TF over GST control)	1.11 fold enrichment (6-mer frequency, TF over GST control)	1.12 fold enrichment (6-mer frequency, TF over GST control)	1.16 fold enrichment (6-mer frequency, TF over GST control)	1.12 fold enrichment (6-mer frequency, TF over GST control)
